# Measurements as given in PubChem BioAssay AID588590 (National Center for Advancing Translational Sciences (NCATS), 2011).
# Out of some 390,000 compounds screened, about 4,000 (1%) were called active. About 7% were inconclusive and are not listed. Calls come from the whole dose curve; as a rule, active = well fitted inhibition curve with a large enough effect; inconclusive = small, poorly fitted or top-dose-only effect, or another doubt; inactive = no such curve, though single readings can be large or run the other way. The list comes from a sample in which actives are over-represented; it also holds similar structures and randomly drawn compounds. A call without a number means that no potency is given here.
# Molecular target: DNA polymerase iota (Homo sapiens) (UniProt Q9UNA4)
# Sequence (Q9UNA4 whole entry, looked up): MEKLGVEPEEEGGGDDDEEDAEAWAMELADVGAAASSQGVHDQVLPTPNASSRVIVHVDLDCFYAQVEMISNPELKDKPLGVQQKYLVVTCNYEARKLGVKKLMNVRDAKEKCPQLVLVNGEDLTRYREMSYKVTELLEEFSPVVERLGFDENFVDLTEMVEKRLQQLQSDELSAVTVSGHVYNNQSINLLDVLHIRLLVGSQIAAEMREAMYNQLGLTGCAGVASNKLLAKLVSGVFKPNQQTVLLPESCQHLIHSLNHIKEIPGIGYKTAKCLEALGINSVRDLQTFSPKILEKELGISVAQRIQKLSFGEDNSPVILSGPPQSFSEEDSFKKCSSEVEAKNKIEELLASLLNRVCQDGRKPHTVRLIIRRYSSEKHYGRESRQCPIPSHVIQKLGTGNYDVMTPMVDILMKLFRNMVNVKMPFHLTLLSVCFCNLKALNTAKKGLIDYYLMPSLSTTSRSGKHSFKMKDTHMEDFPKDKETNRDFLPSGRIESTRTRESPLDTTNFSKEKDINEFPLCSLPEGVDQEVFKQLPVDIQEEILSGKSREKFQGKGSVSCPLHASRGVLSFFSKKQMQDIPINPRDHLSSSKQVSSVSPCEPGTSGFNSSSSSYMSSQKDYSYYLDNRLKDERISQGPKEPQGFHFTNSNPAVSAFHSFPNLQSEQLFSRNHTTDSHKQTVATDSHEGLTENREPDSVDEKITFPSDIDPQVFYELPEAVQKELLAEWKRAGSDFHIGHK
# Test: qHTS for Inhibitors of Polymerase Iota
# Settings: Pol iota fluorescent replication assay, 10 min; series mostly up to 115 µM
# From the text: DNA polymerases, such as Pol iota, are specifically involved in DNA repair. Pol iota specifically plays an important role in translesion synthesis, where the normal high-fidelity DNA polymerases cannot proceed and DNA synthesis stalls. […] Thus, while pol eta's (and most likely iota's) normal function is to protect humans against the deleterious consequences of DNA damage, under certain conditions they can have deleterious effects on human health. As a consequence, we propose to utilize a high throughput replication assay to identify small molecule inhibitors of pol iota.
# In a collaboration between the National Institute of Child Health & Human Development (NICHD) and NIH Chemical Genomics Center, a high-throughput, fluorescent screen was developed to screen the NIH Molecular Libraries Small Molecule Repository (MLSMR). This screen is used to identify inhibitors of pol iota.
# NIH Chemical Genomics Center [NCGC]
# NIH Molecular Libraries Probe Centers Network [MLPCN]
# Assay Submitter (PI): Roger Woodgate, NICHD)
# Three microliters of reagents (buffer in column 3 and 4 as negative control and 10 nM Pol iota in columns 1, 2, and 5-48) will be dispensed into 1,536-well black solid-bottomed plate. Compounds (23 nL) will be transferred via Kalypsys pin tool equipped with 1536-pin array. The plates will then be incubated for 15 min at room temperature, and 1 µL substrate (50 nM final concentration) will be added to start the reaction and kinetically read twice at 0 min and 10 min on the Viewlux reader.
# Potency is the fitted concentration of half-maximal effect.
row,Compound,Potency
1,O=C(COC(=O)c1cccc(Br)c1)Nc1cccc2c1C(=O)c1ccccc1C2=O,inactive
2,CC(C)C(=O)Nc1c2c(nn1-c1ccccc1)CSC2,inactive
3,COc1ccc(NC(=O)c2ccco2)cc1NC(=O)COc1ccc(C)c(C)c1,70.8 µM (active)
4,Cc1ccc(C)c(NC(=O)C2Cc3ccccc3CN2C(=O)OCc2ccccc2)c1 (configuration not stated),inactive
5,Cc1cc(C(=O)Nc2ccc(C)c(S(=O)(=O)N3CCOCC3)c2)c2ccccc2n1,inactive
6,Cc1cc(C)c2sc(NC(=O)c3ccc(S(=O)(=O)N4CCCC4)cc3)nc2c1,inactive
7,Cc1ccc(-c2nn(-c3ccccc3)cc2/C=C2\SC(=S)N(CCCCCC(=O)O)C2=O)o1,89.1 µM (active)
8,CN1CCN(C(CNC(=O)c2ccccc2F)c2ccc3c(c2)OCO3)CC1 (configuration not stated),inactive
9,CCOc1ccc(NC(=O)c2ccc(NC(=O)CN3C(=O)C(=O)N(CC(C)C)C3=O)cc2)cc1,inactive
10,COc1ccc(-c2nc3sc(CCNS(=O)(=O)c4ccc(F)c(C)c4)c(C)n3n2)cc1,inactive
11,C/C(CC(=O)N1CCN(C=O)CC1)=N\NC(=O)c1ccc(Br)cc1,inactive
12,CCOc1ccc(NC(=O)COc2ccc(C(=O)N3CCC(C(N)=O)CC3)cc2OC)cc1,inactive
13,COc1cccc(CNC(=O)CSc2c3c(nc4cc(Cl)ccc24)CCCC3)c1,inactive
14,O=c1ccc2c(-c3ccccc3S(=O)(=O)O)c3ccc(O)c(O)c3oc-2c1O,1.12 µM (active)
15,CCOC(=O)N1CCC(N2Cc3cccc(C(=O)Nc4ccc(S(=O)(=O)N(CC)CC)cc4)c3C2=O)CC1,79.4 µM (active)
16,O=C(NCCc1ccco1)c1ccc(OCc2cn3ccccc3n2)cc1,44.7 µM (active)
17,CCNC(=O)CC1C(=O)N(c2ccc(F)cc2)C(=O)N1Cc1ccc(C)cc1 (configuration not stated),inactive
18,Cc1ccc(Cn2cnc3c(cnn3C(C)(C)C)c2=O)c(F)c1,inactive
19,CC(C)(C)c1ccc(C(=O)NCc2nnc(SCC(=O)N3CCCc4ccccc43)n2-c2ccccc2)cc1,inactive
20,O=C(COc1ccccc1F)OCc1cc(=O)n2nc(C3CCCCC3)sc2n1,inactive
21,Cn1c(N)c(C(=O)COC(=O)c2ccccc2NCc2ccco2)c(=O)n(C)c1=O,inactive
22,CC(C)(C)n1ncc2c(=O)n(Cc3ccc(C(=O)c4ccccc4)cc3)cnc21,inactive
23,Cc1cccc(-n2c(SCC(N)=O)nc3c(oc4ccccc43)c2=O)c1,inactive
24,O=C1O/C(=C\c2ccc(O)cc2)C(O)=C1c1ccc(O)cc1,inactive
25,O=C(Nc1ccc(S(=O)(=O)N2CCC(c3nc4ccccc4s3)CC2)cc1)c1ccccc1F,inactive
26,C=CCn1c(SCC(=O)NCCCO)nc2sc3c(c2c1=O)CCC3,inactive
27,CCN1CCN(CCCNC(=O)c2ccc3c(c2)sc2nc(-c4ccc(OC)cc4)cn23)CC1,inactive
